From PubChem
The full list was thinned out, with hits kept by preference.
Shiga toxin inh: blocks Shiga toxin action in Vero cells; Vero cells, Shiga toxin protein synthesis inhibition reporter; inhibition, % at 38.7 µM; 290,000 compounds, 9.2% hits; in the data active means inhibition mostly above about 28%, no sharp cut-off; inactive means mostly below about 43%
RE007 growth inh: less growth of the S. pombe RE007 Vpr strain; S. pombe RE007 Vpr strain, BacTiter-Glo ATP luminescence, 24 h; Potency, µM (top dose mostly 92.2 µM), usual class: inhibitors; 360,000 compounds, 0.21% hits; AID 651644; active means well fitted falling curve with a large enough effect; inconclusive means small, poorly fitted or top-dose-only effect; inactive means no such curve, though single readings can be large or run the other way; further: nearly all actives have a fitted effect of over 50% in size
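Fission yeast RE007 carrying one integrated HIV-1 vpr copy, seeded at OD 0.01 in PMG+AL medium with 23 nL pinned compound. Grown 24 h at 30 degrees; viability read by BacTiter-Glo luminescence after 5 min.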
LmPK inh: blocks Leishmania mexicana pyruvate kinase activity; Q27686; purified LmPK, Kinase-Glo ATP luminescence, 1 h; Potency, µM (titrated, usually from 57.5 µM), hits mostly inhibitors; 290,000 compounds, 0.37% hits
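Purified LmPK (0.1 nM) converted ADP (0.1 mM) to ATP with PEP (0.5 mM) in imidazole buffer pH 7.2 with KCl and MgCl2, 1 h at room temperature. ATP was read by Kinase-Glo luminescence; data normalized to uninhibited and no-enzyme controls.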
Tb PYK inh: T. brucei pyruvate kinase inhibition. 410,000 compounds, 0.12% hits. Q57TT1. Potency, µM (doses to about 76.8 µM), most hits filed as inhibitors. TbPYK enzyme, Kinase-Glo Plus ATP luminescence, 45 min. AID 624173; further: nearly all actives have a fitted effect of over 50% in size
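Activity of T. brucei pyruvate kinase was followed by Kinase-Glo Plus luminescence after the enzyme reacted 45 min at room temperature with 130 uM ADP (final) and substrate. Test compounds were added before ADP at multiple concentrations.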
FBPA Giardia inh: blocks Giardia fructose-bisphosphate aldolase activity; 290,000 compounds, 0.71% hits; A8B2U2; purified Giardia FBPA; Potency, µM (series often up to 59.6 µM), usual class: inhibitors; further: nearly all actives have a fitted effect of over 55% in size
Target sequence (A8B2U2 whole entry, looked up): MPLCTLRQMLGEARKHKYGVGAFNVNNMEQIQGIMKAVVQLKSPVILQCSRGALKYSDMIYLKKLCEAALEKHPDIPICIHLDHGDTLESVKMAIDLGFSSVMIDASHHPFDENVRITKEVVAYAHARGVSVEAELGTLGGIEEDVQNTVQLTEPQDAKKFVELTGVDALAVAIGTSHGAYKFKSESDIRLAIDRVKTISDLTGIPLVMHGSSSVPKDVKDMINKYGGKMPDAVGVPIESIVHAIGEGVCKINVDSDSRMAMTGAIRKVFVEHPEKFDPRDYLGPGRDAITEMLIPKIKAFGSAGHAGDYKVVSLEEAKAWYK
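Giardia FBPA (40 nM reagent) was preincubated 10 min at RT with compound (up to 57.5 uM final), then substrate plus GAPDH/TPI/NAD/arsenate coupling system with diaphorase/resazurin was added; resorufin fluorescence (525/598 nm) was read after 20 min.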
CHX counter: counter-screen for Shiga toxin inhibitors: cycloheximide protein synthesis inhibition. cell reporter, cycloheximide protein synthesis inhibition counterscreen. max response, %. 300,000 compounds, 12% hits. AID 2314; in the data active means max response mostly above about 13%, no sharp cut-off; inactive means mostly below about 14%; further: read at 38.3 µM for the half of the compounds with a filed dose
A number is an active result; – = inactive; ? = inconclusive; · = no result shown; [ ] = dose if it differs, or a comment. Unless noted, the call rests on the fitted dose curve; in most records, active means well fitted curve in the direction sought with a large enough effect; inconclusive means small, poorly fitted or top-dose-only effect, or another doubt; inactive means no such curve, though single readings can be large; an effect the other way counts as inactive or inconclusive.

SMILES	Shiga toxin inh	RE007 growth inh	LmPK inh	Tb PYK inh	FBPA Giardia inh	CHX counter
O=C(CCN1C(=O)c2cccc3cccc(c23)C1=O)N1CCOCC1	94.3	–	–	–	–	26.1
Cc1ccc2nc(-c3ccc(NC(=O)COC(=O)c4ccc([N+](=O)[O-])o4)cc3)sc2c1	91	–	–	–	–	53
Cn1cnc2cc(NCc3ccc(Cl)cc3)ccc21	60	–	–	–	–	45
Cc1nc(-c2ccc(Cl)cc2)oc1COC(C)(C)C(=O)O	·	·	·	–	·	·
CCOc1ccc(CNC(=O)Cn2c(=O)c3cccn3c3ccc(F)cc32)cc1OC	·	·	·	–	·	·
CCCN1CCN(c2nnc(-n3cccc3C(=O)Nc3cc(Cl)ccc3C)s2)CC1	·	·	·	–[15.4 µM]	·	·
Cc1ccc(N/N=C2\CC(=O)c3ccccc32)cc1Cl	–	·	–	·	?	12.6
CO[C@H]1COC(=O)[C@@H](Cc2ccccc2)NC(=O)[C@@H](C)COC(=O)CCC[C@@H]1C	·	·	·	·	–[12.9 µM]	·
Cc1ccc(N2CC(C(=O)Nc3ccc4c(c3)OCCO4)CC2=O)cc1 (centres undefined)	43.8	–	–	–	–	19.9
CCC/C(=N/NC(=O)c1ccc2c(c1)OCO2)c1cccs1	89	–	–	–	–	96
CC(Cc1ccccc1)NC(=O)c1ccc(N)cc1 (centres undefined)	62	–	–	–	–	37
CCOc1nc(Nc2ccc(OC)cc2)nc(OCC)n1	–	–	–	–	–	–
COc1ccc(-c2ccc(C3C4C=CCC(C)C4C(=O)N3Cc3ccccc3)c(F)c2)cc1C (centres undefined)	–	·	·	·	–	–
COCCCNC(=S)NCCc1ccc(F)cc1	44.6	–	–	–	–	–
O=C1CCCC/C1=C\Nc1ccc(Cl)cn1	61	–	–	–	?	27
CC(C)c1ccc(OCC(=O)Nc2c(C(=O)c3ccc(F)cc3)oc3ccccc23)cc1	·	·	·	–	·	·
CCOC(=O)C1CCCCN1C(=O)c1ccc2nc(Cc3ccc(OC)cc3)oc2c1 (centres undefined)	–	–	–	–	·	–
Cc1occc1C(=O)NNC(=S)Nc1ccccc1C(F)(F)F	56.4	–	–	–	–	26.5
CCc1nnc(NC(=O)CSc2nccn2Cc2ccc(F)cc2)s1	·	·	·	–	·	·
COc1ccc(-c2cc3ccccc3oc2=O)cc1NC(=S)NC(=O)c1ccc2c(c1)OCCO2	115.0	–	–	–	–	63.4
CCOc1cc(C(=O)NCc2ccccc2)ccc1OCC(=O)N1CCOCC1	–	–	–	–	–	–
c1cc2c(cc1-n1cnnn1)OCO2	–	–	–	–	–	–
CCOc1ccc(CNC(=O)c2cc3c(s2)-c2ccccc2OC3)cc1	·	·	·	–	·	·
Cc1cccc(C)c1OCC(=O)Nc1cccc(C(=O)O)c1	92	–	–	–	–	41
C/C(=N/N1CCN(c2ccccc2)CC1)c1cccc([N+](=O)[O-])c1	64	–	–	–	–	33
SMILES	Shiga toxin inh	RE007 growth inh	LmPK inh	Tb PYK inh	FBPA Giardia inh	CHX counter
Cc1ccccc1CN1CCCN(CC(=O)Nc2ccc(F)cc2)S1(=O)=O	·	·	·	–	·	·
CCCNC(=O)c1cc2ccccc2c(=O)o1	57	–	–	–	–	21
N=c1n(CCN2CCOCC2)c2ccccc2n1CC(=O)c1ccc(Cl)c(Cl)c1	–	–	–	–	?	24
COCCOCCn1c(/C=C/c2ccccc2)nc2ccccc21	–	?	14µM	–	?	20
O=C(CNc1ccccc1)N/N=C/c1cn(-c2ccccc2)nc1-c1ccccc1	–	–	–	–	–	9.7
COc1cccc(OCC(=O)NNC(=O)C(=O)Nc2ccc(OC)cc2OC)c1	–	–	–	–	–	–
O=C(NCc1ccc(Cl)cc1)Nc1ccc(F)cc1	–	–	–	–	–	49
Cc1[nH]n(-c2ccccc2)c(=O)c1-c1ccccc1	–	–	–	–	–	–
CC(CNC(=O)c1nnc(Cc2ccc(F)cc2)o1)c1ccccc1 (centres undefined)	·	·	·	–	·	·
CCC(=O)NCc1ccc(-c2nc3ncccc3o2)cc1	–	–	–	–	–	16.4
CCC(C)NC(=O)c1cccc(OCc2c(C)noc2C)c1 (centres undefined)	–	–	–	–	–	–
COc1cccc(NC(=S)NCc2ccc(F)cc2)c1	–	–	–	–	–	14
